Usually AC50 stands for the concentration at which the activity in the assay is half-maximal.

Molecules are shown by their SMILES. Activity calls are given as the source filed them. Rule for the calls: active = hit-call score of the fitted dose curve at least 0.9, where 1 is the maximum; inactive = score below 0.9.

In PubChem BioAssay (EPA / NIEHS) one finds outcome and AC50 data, which are given here for 40 compounds.

Chain of Retinoic acid receptor alpha (Homo sapiens) (P10276 whole entry, looked up): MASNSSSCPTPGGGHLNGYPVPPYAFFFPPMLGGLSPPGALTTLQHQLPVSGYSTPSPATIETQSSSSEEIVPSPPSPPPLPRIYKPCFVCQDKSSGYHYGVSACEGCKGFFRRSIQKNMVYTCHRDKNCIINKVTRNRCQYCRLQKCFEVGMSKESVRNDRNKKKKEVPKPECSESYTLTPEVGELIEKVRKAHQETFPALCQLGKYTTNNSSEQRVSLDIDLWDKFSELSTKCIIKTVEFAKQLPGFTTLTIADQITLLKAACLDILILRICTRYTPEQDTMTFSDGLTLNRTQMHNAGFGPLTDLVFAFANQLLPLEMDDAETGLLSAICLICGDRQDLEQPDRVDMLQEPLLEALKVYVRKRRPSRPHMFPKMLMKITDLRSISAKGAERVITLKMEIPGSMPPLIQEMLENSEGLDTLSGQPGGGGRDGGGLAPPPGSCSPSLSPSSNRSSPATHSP

For the assay, the target named is Retinoic acid receptor alpha (Homo sapiens) (UniProt P10276). Put plainly: ATG_DR5_RAR_CIS: Attagene CIS-FACTORIAL HepG2 Assay for human Retinoic Acid Receptor Alpha (RARE), DR5 submotif (AID 2282934).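 For AC50: reporter responds to endogenous RAR alpha beta and gamma in HepG2 not RARA alone.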 The note with it: HepG2 Attagene cis-factorial RARE DR5 reporter, mRNA; actives raise or lower the signal. The method, then:
ATG_CIS is a cell-based, multiplexed-readout assay that uses HepG2, a human liver cell line, with measurements taken at 24 hours after chemical dosing in a 24-well plate.ATG_DR5_RAR_CIS is one of 52 assay component(s) measured or calculated from the ATG_CIS assay. It is designed to make measurements of mRNA induction, a form of inducible reporter, as detected with fluorescence intensity signals by Reverse transcription polymerase chain reaction (RT-PCR) and Capillary electrophoresis technology.Data from the assay component ATG_DR5_RAR_CIS was analyzed into 1 assay endpoint. This assay endpoint, ATG_DR5_CIS, was analyzed with bidirectional fitting relative to DMSO as the negative control and baseline of activity. Using a type of inducible reporter, measures of mRNA for gain or loss-of-signal activity can be used to understand the reporter gene at the transcription factor-level as they relate to the gene RARA and RARB and RARG. Furthermore, this assay endpoint can be referred to as a primary readout, because this assay has produced multiple assay endpoints where this one serves a reporter gene function. To generalize the intended target to other relatable targets, this assay endpoint is annotated to the nuclear receptor intended target family, where the subfamily is non-steroidal.
Human liver HepG2 cells are transiently transfected with multiple reporter transcription units (MRTUs) in 6-well plates using FuGene 6 reagent (Roche; 3 ml FuGene/1 mg DNA). The MRTU constructs are regulated by a cis-regulating element (promoter). […] A major difference between the CIS and TRANS system is that in CIS activities of endogenous TFs are measured, whereas the TRANS assay evaluates changes in activities of exogenous, chimeric NR-Gal4 proteins. […] At the end of 24 hour incubation, total RNA was isolated using TriZol reagent (Invitrogen). The isolated RNA is then reverse-transcribed using oligo(dT) primer and Mo-MLV reverse transcriptase (Invitrogen) with DNAse I (Ambion) treatment for 30 min. The one-tenth of the produced cDNA was amplified by PCR using Taq DNA polymerase (Invitrogen) and two reporter sequence-specific primers. The PCR products were fluorescently labeled by primer extension with 6-arboxyfluorescein (6-FAM) 5'-labeled reporter sequence-specific primer (2 min at 95 C, 20 s at 68 C and 10 min at 72 C) and these products were digested with 5U of HpaI (New England Biolabs) for 2h at 37 C. The fragments were purified using Qiaquick PCR columns (Qiagen), analyzed on an ABI 3130xL genetic analyzer (Applied Biosystems) with peak positions identified by using a set of X-rhodamine (ROX)-labeled MapMarker1000 molecular weight standards (BioVentures). The raw capillary electrophoresis data was processed using Attagraph software (Attagene).
As to `CNCc1cc(F)ccc1Oc1ccc(Cl)c(Cl)c1`, the compound was classed as inactive.

Regarding `O=C(OCCCCCOC(=O)c1ccccc1)c1ccccc1`, the call was inactive.

`COCCOC[C@H](CC1(C(=O)NC2CCC(C(=O)O)CC2)CCCC1)C(=O)Oc1ccc2c(c1)CCC2` (stereo not given in full): the call was inactive.

For `Cc1ccc(C)c(C)c1`, the outcome was inactive.

As for `Cc1c(C(=O)O)c(O)cc2c1C(=O)c1c(O)c([C@@H]3O[C@H](CO)[C@@H](O)[C@H](O)[C@H]3O)c(O)c(O)c1C2=O`, the result was inactive.

With `CCCCCCCCCCCCCO`, the AC50 is 11.7 µM (active).

On to `CC1(C)NC(=O)NC1=O`, for which the compound was called inactive.

In the case of `O=c1c(O)c(-c2ccc(O)c(O)c2)oc2cc(O)cc(O)c12`, the compound was called inactive.

In the case of `COCCOCCOC`, the call was inactive.

In the case of `CCCCCCCCCCO`, the compound was classed as inactive.

Regarding `O=C(N[C@@H](Cc1ccccc1)[C@@H](O)C(=O)N1C[C@@H](O)[C@@H](O)C1)c1cc2cc(Cl)ccc2[nH]1`, the outcome was inactive.

Take `CCCCC(CC)COC(=O)CC(C(=O)OCC(CC)CCCC)S(=O)(=O)O` (stereo not given): the result was inactive.

As to `CCCCCCCCCCCCCCCC`, the compound was called inactive.

As for `Cc1ccc2ncccc2c1`, the outcome was inactive.

In the case of `CC(=O)OC/C=C(\C)CCC=C(C)C`, the compound was called inactive.

For `COc1cc(/C=C/C(=O)CC(=O)/C=C/c2ccc(O)c(OC)c2)ccc1O`, the AC50 is 25.9 µM (active).

For the compound `NCC1(Cc2noc(=O)[nH]2)CCCCC1`, the outcome was inactive.

With `Cc1cccc([N+](=O)[O-])c1C`, the outcome was inactive.

In the case of `CC(=O)C(C)=CC1C(C)=CCCC1(C)C` (stereo not given), the call was inactive.

As for `Nc1ccc(S(=O)(=O)c2ccc(N)cc2)cc1`, the compound was called inactive.

For `C=CCOC(=O)c1ccccc1C(=O)OCC=C`, the call was inactive.

Turning to `COc1cc(C=O)ccc1O`, the AC50 is 31.1 µM (active).

In the case of `Cc1cccc(C)c1O`, the call was inactive.

For the compound `COc1ccc2c(c1)c(CC(=O)O)c(C)n2C(=O)c1ccc(Cl)cc1`, the compound was called inactive.

Take `CCCCCCC(=O)OCC`: the call was inactive.

In the case of `Cc1ccc(C(C)C)c(O)c1`, the result was inactive.

For `C1CCC(SSC2CCCCC2)CC1`, the call was inactive.

As to `Cc1ccc(N(C)C)cc1`, the compound was called inactive.

On to `COC(=O)c1ccc(O)cc1`, for which the compound was called inactive.

In the case of `CCCCCCCCCCC`, the compound was called inactive.

For `FC(F)(F)C(F)(F)C(F)(F)C(F)(F)C(F)(F)C(F)(F)CCI`, the compound was classed as inactive.

`CC1=C(/C=C/C(C)=C/C=C/C(C)=C/CO)C(C)(C)CCC1`: the AC50 is 0.104 µM (active).

For `CCOC(=O)CCC(=O)OCC`, the compound was called inactive.

Turning to `C=CCc1ccc(O)c(OC)c1`, the result was inactive.

Turning to `CC=Cc1ccc(O)c(OC)c1`, the compound was called inactive.

As to `CCCc1cc(=O)[nH]c(=S)[nH]1`, the outcome was inactive.

As to `COc1ccc(S(=O)(=O)N2C(=O)[C@@](c3ccccc3OC)(N3C[C@H](O)C[C@H]3C(=O)N(C)C)c3cc(Cl)ccc32)c(OC)c1`, the call was inactive.

As for `Nc1nc(N)c2nc(CNc3ccc(C(=O)N[C@@H](CCC(=O)O)C(=O)O)cc3)cnc2n1`, the compound was classed as inactive.

Turning to `Cc1oc(-c2ccccc2)nc1CCOc1cccc2c1ccn2CCC(=O)O`, the result was inactive.

In the case of `Oc1ccc2c(c1)OC[C@@H](N1CCC(O)(c3ccc(F)cc3)CC1)[C@H]2O`, the result was inactive.
